This is a sample that favours compounds with a hit; in the whole collection about 2.2% have one here.
FUS yeast rescue – qHTS for Suppressors of FUS Proteinopathy: Primary screen using FUS-linked yeast assay; S. cerevisiae FUS-expressing, growth rescue, OD600, 24 h; Potency, µM (doses to about 76.6 µM), actives largely listed as activators; actives 0.24% (n = 390,000); AID 1347120, 2019;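 further: plate controls were DMSO vehicle for no effect and reference control for full effect; nearly all actives have a fitted effect of over 55% in size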
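Quantitative HTS measuring growth restoration of FUS-toxic yeast. Galactose-induced cells (OD 0.005) were exposed 24hr at 30C to compounds at several concentrations, then absorbance at 600 nm was recorded.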
Mito fusion act – qHTS Assay for Small Molecule Inhibitors of Mitochondrial Division or Activators of Mitochondrial Fusion. S. cerevisiae fusion-defective mutant growth rescue, CellTiterGlo 48 h. Potency, µM (series often up to 46.1 µM), for inactives: top-dose growth rescue (activation), usual class: activators. actives 0.23% (n = 320,000). AID 485298, 2010; further: % of control where 0% means no effect; nearly all actives have a fitted effect of over 45% in size
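S. cerevisiae fusion-defective temperature-sensitive mutants (e.g. fzo1-1, mgm1-5) grown 48 h at 37C in YPEG (ethanol/glycerol non-fermentable) medium with 23 nl compound per well; growth rescue read as CellTiterGlo luminescence.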
Abeta rescue – qHTS for compounds that reverse cellular toxicity of Amyloid beta (A-beta) peptide in yeast: Primary Screen; AID 1347071, 2019; actives 0.063% (n = 410,000); yeast expressing A-beta42, growth rescue, OD600, 48 h; response scale: 0% DMSO, 100% iron-clioquinol control; Potency, µM (highest dose often 46.1 µM), most hits filed as activators; further: nearly all actives have a fitted effect of over 55% in size
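Growth rescue measured by 600 nm absorbance after 48 h yeast culture at 30 C with compound. Values normalized between DMSO and an equimolar ferric chloride plus clioquinol control.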
TDP43 rescue – qHTS of TDP-43 Inhibitors; TDP-43 expressing yeast growth rescue, BacTiter-Glo, 24 h; Potency, µM (top dose mostly 46.1 µM), without a hit: at the top dose growth rescue (activation), hits mostly activators; actives 1.8% (n = 410,000); AID 652104, 2013; further: % of control where 0% means no effect; nearly all actives have a fitted effect of over 50% in size
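Galactose-induced TDP-43 yeast, OD600=0.02, compound pinned; 24 hr, 30 deg C; BacTiter-Glo luminescence for growth. Inhibitors of TDP-43 toxicity read as activators.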
aSyn rescue – qHTS of alpha-syn Inhibitors; Yeast expressing alpha-synuclein, growth rescue, BacTiter-Glo, 24 h; Potency, µM (top dose mostly 46.1 µM), for inactives: at the top dose growth rescue (activation), most hits filed as activators; actives 0.14% (n = 370,000); AID 652106, 2013; further: % of control where 0% means no effect; nearly all actives have a fitted effect of over 65% in size
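Rescue of yeast growth: cells expressing toxic alpha-synuclein, induced in galactose at OD600 0.02, incubated with compound 24 h at 30 C. ATP luminescence quantified growth; inhibitors of toxicity appear as activators.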
An asterisk follows results filed as active; i = inactive; ? = inconclusive; . = no result shown; [ ] = dose if it differs, or a comment. The call rests on the fitted dose curve; in most records, active means well fitted curve in the direction sought with a large enough effect; inconclusive means small, poorly fitted or top-dose-only effect, or another doubt; inactive means no such curve, though single readings can be large; an effect the other way counts as inactive or inconclusive. Potency means the concentration at half of the fitted maximal effect.

SMILES | FUS yeast rescue | Mito fusion act | Abeta rescue | TDP43 rescue | aSyn rescue
O=C(COC(=O)c1cc(=O)[nH]c(=O)[nH]1)Nc1cccc(S(=O)(=O)N2CCOCC2)c1 | i | -1% | i | 1% | 4%
NC(=O)C1=CN(C2OC(COP(=O)(O)OP(=O)(O)OC[C@H]3O[C@@H](n4cnc5c(N)ncnc54)[C@H](OP(=O)(O)O)[C@@H]3O)C(O)C2O)C=CC1 (stereo not given in full) | . | -1% | . | . | -2%
COCCCNC(=S)N1CCN(c2nc(-c3ccc(F)cc3)cs2)CC1 | ? | -8% | ? | 22µM* | -2%
O=C(Nc1ccc(Cl)cc1)c1ccc2ncsc2c1 | i | -66% | i | -7% | -19%
CNc1oc(-c2cccs2)nc1S(=O)(=O)c1ccccc1 | i | 0% | i | -15% | 1%
CCOC(=O)c1cnc(SC2CCc3ccccc3C2=O)nc1N (stereo not given) | ? | 20% | i | 20µM* | 5%
O=[N+]([O-])c1nn(-c2ccc(Cl)cc2)n(O)c1=NCc1cccnc1 | . | ? | i | 13µM* | 1%
O=C(Nc1ccc(Cl)cc1)c1csc(COCCO)n1 | i | . | i | 20% | -5%
CN(Cc1ccccc1)C(=O)c1ccc2c(c1)N(Cc1ccccc1F)C(=O)c1ccccc1S2(=O)=O | 32µM* | . | i | 1% | .
CCOC(=O)c1cnc2ccc(OCC)cc2c1N1CCN(c2ccccc2)CC1 | ? | -3% | i | 18µM* | 7%
Cc1ccc(Cl)cc1N1CCN(C(=O)c2ccc(C)c(-n3c(C)nc4cccnc43)c2)CC1 | 22µM* | . | i | 7% | .
Cc1ccc(S(=O)(=O)NCC(=O)N2CCN(c3ccccn3)CC2)cc1C | i | . | . | . | .
O=C(CSc1nnc(SCc2ccc(Cl)cc2)s1)N1CCOCC1 | i | ? | i | 22µM* | 1%
CC1(C(=O)Nc2ccc3c(c2)OCCO3)CCN1C(=O)C1(c2ccc(Cl)cc2)CC1 (stereo not given) | i | . | i | 35µM* | 6%
CC1CCC(Nc2ncnc3onc(-c4ccc(Cl)cc4)c23)CC1 (stereo not given) | i | . | i | 20µM* | -1%
COC(=O)c1scc(-c2ccc(C)cc2)c1S(=O)(=O)N1CCN(c2ccc(OC)cc2)CC1 | 22µM* | . | i | 0% | .
COc1ccc(N2CCN(C(=S)NC(=O)c3cccs3)CC2)c([N+](=O)[O-])c1 | i | -8% | ? | 22µM* | 9%
CCN(C(=O)COC(=O)c1ccc(O)cc1)c1cccc2ccccc12 | i | . | 7.9µM* | ? | 29%
Cc1cc(C)n(-c2ccc(C(=O)N3CCc4ccccc43)cc2)n1 | i | 12% | i | 11µM* | -3%
O=C(NNC(=S)NC(=O)c1ccccc1)c1cccc([N+](=O)[O-])c1 | i | -5% | ? | 27% | -2%
COc1cc(-c2nc(C(=O)NCC3CCCO3)cc3c2[nH]c2ccccc23)cc(OC)c1OC (stereo not given) | ? | 0% | i | 28µM* | ?
C[C@@H]1CCCN1c1ccc2c(c1)O[C@H]1CCN(C1)S2(=O)=O | i | . | . | . | .
Cc1cc(C)cc(NS(=O)(=O)c2ccc(-c3cnc(C4CC4)o3)cc2)c1 | ? | 8% | i | ? | ?
CCCCC(=O)NNC(=S)NC(=O)c1ccc([N+](=O)[O-])cc1 | i | 10% | ? | 20µM* | 32µM*
COCC(=O)N(C[C@H]1[C@H](c2ccccc2)[C@@H](CO)N1C(=O)NC(C)C)C(C)C | i | . | . | . | .
SMILES | FUS yeast rescue | Mito fusion act | Abeta rescue | TDP43 rescue | aSyn rescue
COc1cc(NC(=S)NCCN2CCOCC2)cc(OC)c1OC | i | 3% | 25µM* | -13% | -9%
O=C(COc1ccc(Br)cc1)N(Cc1nnc(-c2ccccc2Cl)o1)C1CC1 | ? | . | i | 20µM* | ?
Cc1cc(NC(=O)CSc2nnc(-c3ccco3)n2C)no1 | i | 0% | i | 7% | 0%
COc1cc(OC)cc(C(=O)Nc2nc(-c3nnn(-c4ccc(F)c(Cl)c4)c3C)ns2)c1 | i | . | i | 7% | .
COc1cc(/C=C/C(=O)c2ccccc2)cc(OC)c1OC | i | . | . | . | .
N/C(Cc1cccc2ccccc12)=N\OC(=O)COc1ccccc1 | . | 9% | i | 22µM* | -24%
COc1ccc(-c2ccc(CN3C(C(C)C)C(=O)N(Cc4cn(CC5CCCCC5)nn4)CCS3(=O)=O)cc2)cc1OC (stereo not given) | 25µM* | . | i | -8% | 16%
Clc1cc2cccnc2c2ncccc12 | i | 9% | i | 2% | -4%

Screening results deposited in PubChem by National Center for Advancing Translational Sciences (NCATS).
